Data as given in PubChem BioAssay AID1159580 (chemical genetic matrix, 2015).
Several values for one entry are separate records, joined by “and”; a condition that tells them apart may be missing. Identical values can stand only once. In all, about 5,500 compounds went through this assay and about 2,000 (36%) were called active. Another 18% or so got no clear call; they are omitted. Some of the results follow. Values without a mark were called inactive. Cut-off read from the data, not from the text of the source: active = normalized growth mostly below about 0.91 (no sharp cut-off); inconclusive = no clear call, values can overlap the other calls; inactive = mostly above about 0.92.

Assay: chemical genetic growth profiling, strain panel (AID 1159580);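 note: tested at 20 µM; growth read once vehicle control cultures reached saturation at 30 °C; 1 = growth at the plate median or of vehicle wells; lower values mean less growth of the strain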
Conditions: S. cerevisiae deletion strains, growth OD

## CC(C)(Sc1cc(C(C)(C)C)c(O)c(C(C)(C)C)c1)Sc1cc(C(C)(C)C)c(O)c(C(C)(C)C)c1
Locus YAL013W, strain DEP1, active compounds read low
  normalized growth: 1.02
Locus YAL021C, strain ccr4, active compounds read low
  normalized growth: 1.03
Locus YAL026C, strain drs2, active compounds read low
  normalized growth: 1.01
Locus YAL030W, strain snc1, active compounds read low
  normalized growth: 1
Locus YBL061C, strain skt5, active compounds read low
  normalized growth: 0.993
Locus YBR009C, strain hhf1, active compounds read low
  normalized growth: 1.02
Locus YBR021W, strain FUR4, active compounds read low
  normalized growth: 1.01
Locus YBR023C, strain chs3, active compounds read low
  normalized growth: 0.998
Locus YBR171W, strain sec66, active compounds read low
  normalized growth: 1
Locus YBR229C, strain ROT2, active compounds read low
  normalized growth: 1.01
Locus YBR231C, strain swc5, active compounds read low
  normalized growth: 0.998
Locus YBR279W, strain paf1, active compounds read low
  normalized growth: 0.993
Locus YCL011C, strain gbp2, active compounds read low
  normalized growth: 1.02
Locus YCL016C, strain dcc1, active compounds read low
  normalized growth: 1
Locus YCL029C, strain bik1, active compounds read low
  normalized growth: 1.04
Locus YCL069W, strain vba3, active compounds read low
  normalized growth: 1.01
Locus YCR088W, strain abp1, active compounds read low
  normalized growth: 1
Locus YDL005C, strain med2, active compounds read low
  normalized growth: 1.02
Locus YDL035C, strain GPR1, active compounds read low
  normalized growth: 1.02
Locus YDL040C, strain nat1, active compounds read low
  normalized growth: 0.991
Locus YDL074C, strain BRE1, active compounds read low
  normalized growth: 1.03
Locus YDL101C, strain DUN1, active compounds read low
  normalized growth: 1.02
Locus YDL134C, strain PPH21, active compounds read low
  normalized growth: 1
Locus YDL185W, strain tfp1, active compounds read low
  normalized growth: 1.02
Locus YDL192W, strain arf1, active compounds read low
  normalized growth: 1.03
Locus YDR001C, strain nth1, active compounds read low
  normalized growth: 1.02
Locus YDR069C, strain doa4, active compounds read low
  normalized growth: 0.999
Locus YDR101C, strain arx1, active compounds read low
  normalized growth: 1.02
Locus YDR137W, strain rgp1, active compounds read low
  normalized growth: 0.99
Locus YDR150W, strain NUM1, active compounds read low
  normalized growth: 1.01
Locus YDR159W, strain sac3, active compounds read low
  normalized growth: 0.989
Locus YDR162C, strain NBP2, active compounds read low
  normalized growth: 1.01
Locus YDR195W, strain ref2
  normalized growth: 1.06
Locus YDR297W, strain sur2, active compounds read low
  normalized growth: 0.99
Locus YDR318W, strain mcm21, active compounds read low
  normalized growth: 1.04
Locus YDR334W, strain swr1, active compounds read low
  normalized growth: 1.02
Locus YDR335W, strain msn5, active compounds read low
  normalized growth: 1.01
Locus YDR388W, active compounds read low
  normalized growth: 1.02
Locus YDR392W, strain spt3, active compounds read low
  normalized growth: 1.03
Locus YDR502C, strain sam2, active compounds read low
  normalized growth: 1.02
Locus YEL003W, strain gim4, active compounds read low
  normalized growth: 1.02
Locus YEL037C, strain rad23, active compounds read low
  normalized growth: 1.01
Locus YEL061C, strain CIN8 (second series), active compounds read low
  normalized growth: 1.01
Locus YEL061C, strain CIN8, active compounds read low
  normalized growth: 1.01
Locus YER015W, strain faa2, active compounds read low
  normalized growth: 1.01
Locus YER016W, strain bim1, active compounds read low
  normalized growth: 1.01
Locus YER110C, active compounds read low
  normalized growth: 1.02
Locus YER111C, strain swi4, active compounds read low
  normalized growth: 1.01
Locus YER155C, strain BEM2 (second series), active compounds read low
  normalized growth: 0.985
Locus YER155C, strain BEM2, active compounds read low
  normalized growth: 1.01
Locus YER167W, strain BCK2, active compounds read low
  normalized growth: 1.03
Locus YFR010W, strain ubp6, active compounds read low
  normalized growth: 1.04
Locus YGL078C, strain dbp3, active compounds read low
  normalized growth: 1.03
Locus YGL086W, strain mad1, active compounds read low
  normalized growth: 1.35 [resistant] (active)
Locus YGL167C, strain pmr1, active compounds read low
  normalized growth: 0.998
Locus YGL173C, strain kem1, active compounds read low
  normalized growth: 0.986
Locus YGL227W, strain vid30, active compounds read low
  normalized growth: 1.02
Locus YGL240W, strain doc1, active compounds read low
  normalized growth: 0.958
Locus YGL248W, strain PDE1, active compounds read low
  normalized growth: 1.01
Locus YGL253W, strain hxk2, active compounds read low
  normalized growth: 1.02
Locus YGR078C, strain PAC10, active compounds read low
  normalized growth: 1.02
Locus YGR135W, strain pre9, active compounds read low
  normalized growth: 1.04
Locus YGR229C, strain SMI1, active compounds read low
  normalized growth: 1.02
Locus YGR252W, strain gcn5, active compounds read low
  normalized growth: 1.06
Locus YHR013C, strain ard1, active compounds read low
  normalized growth: 1
Locus YHR027C, strain rpn1, active compounds read low
  normalized growth: 1
Locus YHR030C, strain SLT2, active compounds read low
  normalized growth: 1.02 and 0.989
Locus YHR079C, strain IRE1 (second series), active compounds read low
  normalized growth: 1.02
Locus YHR079C, strain IRE1, active compounds read low
  normalized growth: 1
Locus YHR094C, strain hxt1, active compounds read low
  normalized growth: 1.02
Locus YHR129C, strain ARP1, active compounds read low
  normalized growth: 1.01
Locus YHR142W, strain chs7, active compounds read low
  normalized growth: 1.04
Locus YHR200W, strain rpn10, active compounds read low
  normalized growth: 1.01
Locus YIL066C, strain RNR3, active compounds read low
  normalized growth: 1.01
Locus YIL073C, strain SPO22, active compounds read low
  normalized growth: 1.05
Locus YIL125W, strain kgd1, active compounds read low
  normalized growth: 1.02
Locus YIR030C, strain dcg1, active compounds read low
  normalized growth: 1.02
Locus YJL092W, strain hpr5, active compounds read low
  normalized growth: 1.01
Locus YJL095W, strain BCK1 (second series), active compounds read low
  normalized growth: 1
Locus YJL095W, strain BCK1, active compounds read low
  normalized growth: 1.05 and 0.992
Locus YJL115W, strain asf1, active compounds read low
  normalized growth: 0.993
Locus YJL129C, strain trk1, active compounds read low
  normalized growth: 1.02
Locus YJL134W, strain LCB3, active compounds read low
  normalized growth: 1.01
Locus YJL154C, strain vps35, active compounds read low
  normalized growth: 1.01
Locus YJL164C, strain tpk1, active compounds read low
  normalized growth: 1.01
Locus YJL166W, strain qcr8, active compounds read low
  normalized growth: 1.01
Locus YJL168C, strain set2, active compounds read low
  normalized growth: 1.02
Locus YJL187C, strain SWE1 (second series), active compounds read low
  normalized growth: 1.02
Locus YJL187C, strain SWE1, active compounds read low
  normalized growth: 1
Locus YJR043C, strain POL32, active compounds read low
  normalized growth: 1.03
Locus YJR066W, strain TOR1, active compounds read low
  normalized growth: 0.9
